High-throughput results from PubChem.
CCT chaperon mod: High-Throughput Screening for Modulators of Cytosolic Chaperonin Activity; actives 0.3% (n = 360,000); activity change, % (test concentration not listed), hits read low; purified chaperonin ATPase assay, HTRF ADP detection, 30 min; in the data active = activity change below about -30%; note: % is set by controls: 0 for no effect and ±100 for the full control effect
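We incubate TRiC, 40 or 20 nM final, with library compounds at 76 uM and 10 uM ATP for 30 min at 37 °C. ADP formed is detected with Transcreener HTRF reagents after 30 min at room temperature.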
MmCpn inh: Inhibitors of TCP-1 ring complex (TRiC) of Methanococcus maripaludis (MmCpn): qHTS; purified Mm-Cpn ATPase, ADP Transcreener TR-FRET; Potency, µM (doses to about 76.9 µM), for inactives: top-dose activity, negative = inhibition, most hits filed as inhibitors; actives 0.031% (n = 330,000); note: potency is the fitted concentration of half-maximal effect; % is set by controls: 0 for no effect and ±100 for the full control effect; nearly all actives have a fitted effect of over 80% in size
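Reaction buffer contained 30 mM Tris pH 7.4, 100 mM KCl, 5 mM MgCl2 and 1 mM DTT. Mm-CPN (25 nM final) hydrolysed 10 uM ATP over 30 min at 37°C; ADP was read by HTRF.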
Rango complex inh: qHTS Assay for Inhibitors of Rango (Ran-regulated importin-beta cargo) - Importin beta complex formation. Importin subunit beta-1 (Homo sapiens), Q14974. Rango CFP/YFP FRET sensor + importin beta, 45 min. Potency, µM (series often up to 92.2 µM), for inactives: at the top dose inhibition of complex formation. actives 0.031% (n = 340,000); calls by dose curve;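 note: potency is the fitted concentration of half-maximal effect; 0% = DMSO wells and 100% = buffer wells lacking importin beta; nearly all actives have a fitted effect of over 15% in size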
Target sequence (Q14974 whole entry, looked up): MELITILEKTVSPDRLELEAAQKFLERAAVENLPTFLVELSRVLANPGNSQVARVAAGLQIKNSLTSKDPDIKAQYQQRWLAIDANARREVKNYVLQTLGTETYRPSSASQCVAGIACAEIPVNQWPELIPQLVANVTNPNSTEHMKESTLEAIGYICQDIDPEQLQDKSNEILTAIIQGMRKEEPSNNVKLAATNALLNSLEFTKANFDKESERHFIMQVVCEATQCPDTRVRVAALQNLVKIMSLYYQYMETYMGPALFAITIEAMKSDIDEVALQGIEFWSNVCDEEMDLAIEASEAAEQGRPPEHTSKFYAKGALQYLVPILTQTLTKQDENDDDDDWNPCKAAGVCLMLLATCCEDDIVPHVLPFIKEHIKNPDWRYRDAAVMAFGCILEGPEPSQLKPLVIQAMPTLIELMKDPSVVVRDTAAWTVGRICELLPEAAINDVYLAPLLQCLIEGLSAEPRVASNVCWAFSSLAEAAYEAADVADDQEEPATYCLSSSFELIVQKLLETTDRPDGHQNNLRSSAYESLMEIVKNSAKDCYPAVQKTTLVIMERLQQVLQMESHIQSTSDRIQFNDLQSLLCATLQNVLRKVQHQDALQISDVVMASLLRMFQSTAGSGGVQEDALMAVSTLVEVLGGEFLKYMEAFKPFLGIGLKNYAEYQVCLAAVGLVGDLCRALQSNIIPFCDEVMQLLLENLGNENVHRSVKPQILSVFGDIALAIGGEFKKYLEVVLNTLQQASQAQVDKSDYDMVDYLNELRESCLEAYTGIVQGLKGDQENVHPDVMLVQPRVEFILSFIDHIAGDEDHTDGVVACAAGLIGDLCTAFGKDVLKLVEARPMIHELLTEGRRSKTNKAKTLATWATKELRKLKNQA
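FRET biosensor Rango (snurportin 1 IBB between N-terminal EYFP and C-terminal Cerulean), 50 nM in PBS/1 mM DTT/0.02% Tween-20/0.1% BSA, preincubated 5 min RT with compound; 0.125 microM importin beta added, 45 min RT, CFP/YFP FRET ratio read.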
Rango dissoc inh: qHTS Assay for Inhibitors of RanGTP induced Rango (Ran-regulated importin-beta cargo) - Importin beta complex dissociation; actives 0.071% (n = 340,000); Biochemical FRET Rango-importin beta, RanGTP-induced dissociation; Snurportin-1 (Homo sapiens) + GTP-binding nuclear protein Ran (Homo sapiens) + Importin …; Potency, µM (series often up to 46.1 µM), for the others: at the highest dose activity change, negative = inhibition; calls by dose curve; note: potency is the fitted concentration of half-maximal effect; % of control where 0% means no effect; nearly all actives have a fitted effect of over 45% in size
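Quantitative HTS using a FRET biosensor: 0.1 uM Rango, 0.25 uM importin beta, 0.6 uM Ran, 2 mM GTP, 0.2 uM RCC1 final, PBS with DTT, Tween-20 and BSA. Post-read taken 45 min after Ran addition.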
Integrin act MD: qHTS for Activators of Integrin-Mediated Alleviation for Muscular Dystrophy; alpha7betagal myoblasts, beta-gal FDG fluorescence, 48 h; Potency, µM (highest dose often 38.3 µM), without a hit: at the highest dose activation, actives largely listed as activators; actives 0.064% (n = 350,000); AID 624291, 2012;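 note: potency is the fitted concentration of half-maximal effect; 100% = response of the positive control SU9516; nearly all actives have a fitted effect of over 60% in size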
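alpha7betagal+/- myoblasts (passage 13, 250/well) treated 48 h at 37C with compounds at 1:260 dilution of DMSO stock. Lysed, then beta-galactosidase activity read as FDG fluorescence (ex 480/em 540) after 30 min, with pre-read for autofluorescence.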
An asterisk follows results filed as active; ? = inconclusive; . = not tested or not shown; [ ] = remark or other dose. An excerpt weighted towards active compounds, which were near 0.51% of everything screened. Unless noted, calls come from the whole dose curve; as a rule, active = well fitted curve in the direction sought with a large enough effect; inconclusive = small, poorly fitted or top-dose-only effect, or another doubt; inactive = no such curve, though single readings can be large; an effect the other way counts as inactive or inconclusive.

SMILES	CCT chaperon mod	MmCpn inh	Rango complex inh	Rango dissoc inh	Integrin act MD
COc1ccc(-c2cc(C)nc(SCC(=O)c3cccc([N+](=O)[O-])c3)n2)cc1	-46*	-8%	-2%	7%	-13%
COc1ccc(-c2ccc3c(c2)S(=O)(=O)c2cccc(C(=O)N4CCN(C5CCCCC5)CC4)c2C3=O)cc1OC	-1	0%	?	?	-12%
Cc1ccnn1CCC(=O)N1CCCC(Nc2ccc(C(C)C)cc2)C1 (stereo not drawn)	1	.	.	.	23%
N#Cc1c(N)nc(SCC(=O)C23CC4CC(CC(C4)C2)C3)c(C#N)c1-c1ccc(Cl)cc1	-40*	-7%	-3%	5%	-15%
Cc1sc(NC(=O)CSc2nnc(-c3ccc(F)cc3)o2)c(C#N)c1C	-50*	0%	-2%	-5%	24%
CCN(CC)C(=O)C1CCCN(Cc2ccc3c(c2)OCO3)C1 (stereo not drawn)	-2	1%	1%	-10%	7%
Cc1ccc(C(=O)O)cc1NC(=O)C1=CSCCO1	-63*	-1%	6%	44%	-10%
O=S(=O)(c1cccc(-c2nnc(-c3ccc(Br)cc3)o2)c1)N1CCCCCC1	-58*	-3%	1%	20%	-14%
N#Cc1ccc(C[C@H](C(=O)O)N2C(=O)c3ccc(C(=O)O)cc3C2=O)cc1	.	2%	.	.	.
Cn1cc(SCC(=O)NCCc2ccccc2)c2ccccc21	-3	2%	3%	4%	-5%
Cc1nc(Nc2ccccc2F)c2oc3ccccc3c2n1	-49*	-1%	6%	-4%	?
N#Cc1ccc(OCC(=O)OCC(=O)c2ccccc2)cc1	-33*	1%	1%	43%	3%
COc1ccc(-n2nc3c(c2NC(=O)COc2ccccc2F)CS(=O)(=O)C3)cc1	-32*	1%	-1%	-15%	-24%
CNc1sc(C(=O)c2cccs2)c(N)c1-c1nc2ccccc2s1	-10	-4%	?	10µM*	6%
O=C(Cn1ncc2c3ccccc3n(Cc3ccccc3)c2c1=O)NCCCN1CCCC1	-1	-5%	0%	13%	-48%
CC1CCCCC1NC(=O)COC(=O)c1ccc([N+](=O)[O-])o1 (stereo not drawn)	1	0%	?	-7%	?
CC1=C(C(=O)N(C)C)CC(CC(=O)NCc2cccc3ccccc23)C(=O)N1Cc1ccc(F)cc1 (stereo not drawn)	-1	.	.	.	.
COc1ccc(-n2nc3c(c2NC(=O)COc2ccccc2)CS(=O)(=O)C3)cc1	-1	1%	-1%	9%	17%
Cc1ccc(C(=O)O)cc1NC(=O)c1cccs1	-2	-4%	0%	2%	19%
CC1(C)OC(=O)C2=C(C[C@@H](CCOCc3ccccc3)O[C@H]2c2ccc(F)cc2)O1	0	.	.	.	.
CC(=O)NCCNC(=O)c1ccc(Sc2ccccc2)c([N+](=O)[O-])c1	-33*	4%	0%	5%	23%
CNc1sc(C(=O)c2ccc(F)cc2)c(N)c1-c1nc2ccccc2s1	1	-1%	?	-1%	-13%
Cn1c2ccsc2c2cnn(Cc3ccc(F)cc3)c(=O)c21	.	-24%	.	.	.
Cn1c(=O)n(C)c2cc(CNC(=O)[C@H]3O[C@@H](n4ccc(=O)[nH]c4=O)[C@H](O)[C@@H]3O)ccc21	0	.	.	.	.
COc1ccc(-c2ccc3c(c2)S(=O)(=O)c2cccc(C(=O)N4CCN(c5ccccn5)CC4)c2C3=O)cc1OC	-32*	.	.	.	1%
SMILES	CCT chaperon mod	MmCpn inh	Rango complex inh	Rango dissoc inh	Integrin act MD
CCOC1(/N=C(\C)NS(=O)(=O)c2ccc(Cl)cc2)C(C)=CC(=O)C=C1C	-71*	1%	-3%	12%	12%
O=C(C1CCCN(Cc2ccc3c(c2)OCO3)C1)N1CCCC1 (stereo not drawn)	-34*	0%	0%	27%	18%
CCC(C)c1ccc(NC(=S)NCCn2cc(Cl)cn2)cc1 (stereo not drawn)	-39*	-2%	-2%	4%	133%
Cc1ccc(S(=O)(=O)N(C)c2ccc(OCC(=O)Nc3cc(C(=O)O)ccc3Cl)cc2)cc1	-1	.	-1%	-14%	?
C=CS(=O)(=O)c1ccc(Oc2ccc(S(=O)(=O)C=C)cc2)cc1	-45*	-5%	-6%	-16%	-61%
CCCNC(=O)NS(=O)(=O)c1ccc(Cl)cc1	1	2%	-2%	-24%	.
CCOc1ccc(NC(=O)Cn2nnc(C(=O)NCCc3ccc(OC)c(OC)c3)c2N)cc1	2	0%	-2%	16%	-39%
CC1(C(=O)NS(=O)(=O)c2ccc(C#N)cc2)CCN1C(=O)C1(c2ccccc2)CC1 (stereo not drawn)	-4	.	.	.	.
Cn1cc(C(=O)C(=O)NCCc2ccccc2)c2ccccc21	-51*	3%	1%	14%	11%
c1ccc2sc(-n3cc(C4CCCCC4)nn3)nc2c1	-2	.	.	.	.
CN1CCN(C(=O)/C(=C/c2cn(S(=O)(=O)N(C)C)c3ccccc23)NC(=O)c2ccccc2)CC1	-39*	2%	?	-2%	5%
CN1/C(=C/c2cccc[n+]2C)Sc2ccccc21	-2	0%	?	12µM*	-19%
Cc1cc(C)n2c(Nc3ccc4c(c3)OCCO4)c(CCc3ccccc3)nc2n1	-1	.	.	.	.
COc1cc2c(cc1OC)C1O[C@](c3ccsc3)(C2)OC2=C1C(=O)CC(C)(C)C2	.	-10%[15.4 µM]	.	.	.
Cc1cc(C)c(S(=O)(=O)N2CCN(S(=O)(=O)N3CCC(C)CC3)CC2)c(C)c1	-49*	2%	1%	3%	0%
O=C(CSc1nnc(-c2cccc(S(=O)(=O)N3CCCCC3)c2)o1)c1ccc[nH]1	-3	-7%	4%	23%	-24%
O=C(N/N=C/c1cn[nH]c1-c1ccc(F)cc1)c1ccncc1	0	1%	-3%	7%	14µM*
CSc1nsc(SC)c1C(=O)NC(=O)Nc1cccnc1	-42*	0%	-4%	7%	-25%
O=C(Cn1ncc2c3ccccc3n(Cc3ccccc3)c2c1=O)NCCN1CCOCC1	-34*	1%	-3%	16%	-18%
O=C(NCCCCc1ccccc1)C1CC(c2cccc(F)c2)=NO1 (stereo not drawn)	-34*	1%	3%	5%	-14%
